Unmarked numbers belong to inactive results. Inconclusive results are not listed. A call without a number means that no potency is given here. Activity calls are given as the source filed them. Calls follow the shape of the dose curve; as a rule, active = well fitted activation curve with a large enough effect in the repeat runs; inconclusive = weak or mixed curves; inactive = flat fitted curve, though single readings scatter.
test: A CellTox Green Cytotoxicity Assay to monitor cytotoxicity in HEK293 cells - 32 hour (AID 1224881); settings: CellTox Green fluorescence; series mostly up to 76.8 µM; also: nearly all actives have a fitted effect of over 40% in size
In short: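 Fluorescence from a DNA-binding dye excluded by viable cells was measured repeatedly in the same HEK293 wells (600 cells/well) during continuous compound exposure at 37 C. Each assay gives one read point: 0, 8, 16, 24, 32 or 40 h.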

| Compound | Potency | cytotoxicity increase |
| --- | --- | --- |
| CC(O)C(CO)C(C)O (centres undefined) | inactive | – |
| Cc1cc(O)c(Cl)cc1C | inactive | – |
| CCCCCCCCCCCCCCCCN(C)C | – | 3.45% [at 6.97 µM] |
| Cc1ccc2ccccc2n1 | inactive | – |
| CCCCC(CC)COC(=O)CC#N (centres undefined) | inactive | – |
| CCCCCCCCCCCBr | inactive | – |
| COC(=O)C(c1ccccc1Cl)N1CCc2sccc2C1 (centres undefined) | inactive | – |
| CCO/C=C1\N=C(c2ccccc2)OC1=O | inactive | – |
| C=CCN(CC=C)CC=C | inactive | – |
| CC[N+](C)(CC)CC | inactive | – |
| C/C(Cl)=C/CCl | inactive | – |
| C=CC(C)(CCC=C(C)C)OC(=O)C(C)C (centres undefined) | inactive | – |
| CCCCC(O)/C=C(C)/C=C/C=C/C(=O)N1CCCC1=O (centres undefined) | inactive | – |
| CCOCCOCCOC(C)=O | inactive | – |
| CC12CCCC=C1C(=O)OC2=O (centres undefined) | inactive | – |
| CCCc1ccc(O)c(OC)c1 | inactive | – |
| COc1cc(OC)cc(OC)c1 | inactive | – |
| CCCCCCC(=O)c1ccccc1 | inactive | – |
| CC(=O)SC[C@@H](C)C(=O)N1CCC[C@H]1C(=O)N[C@@H](Cc1ccccc1)C(=O)O | inactive | – |

| Compound | Potency | cytotoxicity increase |
| --- | --- | --- |
| CN(C)CCc1c[nH]c2ccc(C[C@H]3COC(=O)N3)cc12 | inactive | – |
| CCCCCCCCS(=O)(=O)O | inactive | – |
| CC(C)(C)C(=O)NCCCC(=O)O | inactive | – |
| CC(C)(C)NCC(O)COc1cccc2c1CCC(=O)N2 (centres undefined) | inactive | – |
| O=C(c1ccccc1)c1cccc(O)c1 | inactive | – |
| CCNC(=O)C(C)OC(=O)Nc1ccccc1 (centres undefined) | inactive | – |
| Cc1ccccc1OCC(=O)O | inactive | – |
| Nc1nc(Cl)cc(Cl)n1 | inactive | – |
| O=C(O)Cc1c(Cl)ccc(Cl)c1Cl | inactive | – |
| CCCCCC(=O)CC | inactive | – |
| CC(C)(Sc1cc(C(C)(C)C)c(O)c(C(C)(C)C)c1)Sc1cc(C(C)(C)C)c(O)c(C(C)(C)C)c1 | inactive | – |
| COc1cc(S(N)(=O)=O)cc(C(=O)O)c1OC | inactive | – |
| C=CCCCCCCCCCCCCCC | – | -0.422% [at 15.8 µM] |
| CC(C)(C)c1ccc(C(=O)CCCCl)cc1 | inactive | – |
| CN(C)CCC[C@@]1(c2ccc(F)cc2)OCc2cc(C#N)ccc21 | inactive | – |
| O=c1c(O)c(O)c1=O | inactive | – |
| NNC(=O)CCCCC(=O)NN | inactive | – |
| Cc1ccc(O)c(C(=O)c2ccccc2)c1 | inactive | – |
| CCCCCCC(O)CO (centres undefined) | inactive | – |

test: A CellTox Green Cytotoxicity Assay to monitor cytotoxicity in HepG2 cells - 0 hour (AID 1224882); settings: CellTox Green fluorescence; series mostly up to 76.8 µM; also: nearly all actives have a fitted effect of over 35% in size
In short: (§1)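 Real-time cytotoxicity: fluorescence of a cell-impermeant cyanine dye binding DNA of dead HepG2 cells, measured repeatedly (0–40 h) during compound exposure at 37 C. Cells seeded 600/well with reagent, dosed after 5 h.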

| Compound | Potency | cytotoxicity |
| --- | --- | --- |
| CC(O)C(CO)C(C)O (centres undefined) | inactive | – |
| Cc1cc(O)c(Cl)cc1C | inactive | – |
| CCCCCCCCCCCCCCCCN(C)C | – | 2.28% [at 6.97 µM] |
| Cc1ccc2ccccc2n1 | inactive | – |
| CCCCC(CC)COC(=O)CC#N (centres undefined) | inactive | – |
| CCCCCCCCCCCBr | inactive | – |
| COC(=O)C(c1ccccc1Cl)N1CCc2sccc2C1 (centres undefined) | inactive | – |
| CCO/C=C1\N=C(c2ccccc2)OC1=O | inactive | – |
| C=CCN(CC=C)CC=C | inactive | – |
| CC[N+](C)(CC)CC | inactive | – |
| C/C(Cl)=C/CCl | inactive | – |
| C=CC(C)(CCC=C(C)C)OC(=O)C(C)C (centres undefined) | inactive | – |
| CCCCC(O)/C=C(C)/C=C/C=C/C(=O)N1CCCC1=O (centres undefined) | inactive | – |
| CCOCCOCCOC(C)=O | inactive | – |
| CC12CCCC=C1C(=O)OC2=O (centres undefined) | inactive | – |
| CCCc1ccc(O)c(OC)c1 | inactive | – |
| COc1cc(OC)cc(OC)c1 | inactive | – |
| CCCCCCC(=O)c1ccccc1 | inactive | – |
| CC(=O)SC[C@@H](C)C(=O)N1CCC[C@H]1C(=O)N[C@@H](Cc1ccccc1)C(=O)O | inactive | – |

| Compound | Potency | cytotoxicity |
| --- | --- | --- |
| CN(C)CCc1c[nH]c2ccc(C[C@H]3COC(=O)N3)cc12 | inactive | – |
| CCCCCCCCS(=O)(=O)O | inactive | – |
| CC(C)(C)C(=O)NCCCC(=O)O | inactive | – |
| CC(C)(C)NCC(O)COc1cccc2c1CCC(=O)N2 (centres undefined) | inactive | – |
| O=C(c1ccccc1)c1cccc(O)c1 | inactive | – |
| CCNC(=O)C(C)OC(=O)Nc1ccccc1 (centres undefined) | inactive | – |
| Cc1ccccc1OCC(=O)O | inactive | – |
| Nc1nc(Cl)cc(Cl)n1 | inactive | – |
| O=C(O)Cc1c(Cl)ccc(Cl)c1Cl | inactive | – |
| CCCCCC(=O)CC | inactive | – |
| CC(C)(Sc1cc(C(C)(C)C)c(O)c(C(C)(C)C)c1)Sc1cc(C(C)(C)C)c(O)c(C(C)(C)C)c1 | inactive | – |
| COc1cc(S(N)(=O)=O)cc(C(=O)O)c1OC | inactive | – |
| C=CCCCCCCCCCCCCCC | – | 7.56% [at 15.8 µM] |
| CC(C)(C)c1ccc(C(=O)CCCCl)cc1 | inactive | – |
| CN(C)CCC[C@@]1(c2ccc(F)cc2)OCc2cc(C#N)ccc21 | inactive | – |
| O=c1c(O)c(O)c1=O | inactive | – |
| NNC(=O)CCCCC(=O)NN | inactive | – |
| Cc1ccc(O)c(C(=O)c2ccccc2)c1 | inactive | – |
| CCCCCCC(O)CO (centres undefined) | inactive | – |

test: A CellTox Green Cytotoxicity Assay to monitor cytotoxicity in HepG2 cells - 32 hour (AID 1224883); settings: CellTox Green fluorescence; series mostly up to 76.8 µM; also: nearly all actives have a fitted effect of over 50% in size; also: potency is read from the fitted curve at half-maximal effect
In short: as §1

| Compound | Potency | cytotoxicity increase |
| --- | --- | --- |
| CC(O)C(CO)C(C)O (centres undefined) | inactive | – |
| Cc1cc(O)c(Cl)cc1C | 49 µM (active) | – |
| CCCCCCCCCCCCCCCCN(C)C | – | 1.06% [at 6.97 µM] |
| Cc1ccc2ccccc2n1 | inactive | – |
| CCCCC(CC)COC(=O)CC#N (centres undefined) | inactive | – |
| CCCCCCCCCCCBr | inactive | – |
| COC(=O)C(c1ccccc1Cl)N1CCc2sccc2C1 (centres undefined) | inactive | – |
| CCO/C=C1\N=C(c2ccccc2)OC1=O | inactive | – |
| C=CCN(CC=C)CC=C | inactive | – |
| CC[N+](C)(CC)CC | inactive | – |
| C/C(Cl)=C/CCl | inactive | – |
| C=CC(C)(CCC=C(C)C)OC(=O)C(C)C (centres undefined) | inactive | – |
| CCCCC(O)/C=C(C)/C=C/C=C/C(=O)N1CCCC1=O (centres undefined) | inactive | – |
| CCOCCOCCOC(C)=O | inactive | – |
| CC12CCCC=C1C(=O)OC2=O (centres undefined) | inactive | – |
| CCCc1ccc(O)c(OC)c1 | inactive | – |
| COc1cc(OC)cc(OC)c1 | inactive | – |
| CCCCCCC(=O)c1ccccc1 | inactive | – |
| CC(=O)SC[C@@H](C)C(=O)N1CCC[C@H]1C(=O)N[C@@H](Cc1ccccc1)C(=O)O | inactive | – |

| Compound | Potency | cytotoxicity increase |
| --- | --- | --- |
| CN(C)CCc1c[nH]c2ccc(C[C@H]3COC(=O)N3)cc12 | inactive | – |
| CCCCCCCCS(=O)(=O)O | inactive | – |
| CC(C)(C)C(=O)NCCCC(=O)O | inactive | – |
| CC(C)(C)NCC(O)COc1cccc2c1CCC(=O)N2 (centres undefined) | inactive | – |
| O=C(c1ccccc1)c1cccc(O)c1 | inactive | – |
| CCNC(=O)C(C)OC(=O)Nc1ccccc1 (centres undefined) | inactive | – |
| Cc1ccccc1OCC(=O)O | inactive | – |
| Nc1nc(Cl)cc(Cl)n1 | inactive | – |
| O=C(O)Cc1c(Cl)ccc(Cl)c1Cl | inactive | – |
| CCCCCC(=O)CC | inactive | – |
| CC(C)(Sc1cc(C(C)(C)C)c(O)c(C(C)(C)C)c1)Sc1cc(C(C)(C)C)c(O)c(C(C)(C)C)c1 | inactive | – |
| COc1cc(S(N)(=O)=O)cc(C(=O)O)c1OC | inactive | – |
| C=CCCCCCCCCCCCCCC | – | -0.009% [at 15.8 µM] |
| CC(C)(C)c1ccc(C(=O)CCCCl)cc1 | inactive | – |
| CN(C)CCC[C@@]1(c2ccc(F)cc2)OCc2cc(C#N)ccc21 | inactive | – |
| O=c1c(O)c(O)c1=O | inactive | – |
| NNC(=O)CCCCC(=O)NN | inactive | – |
| Cc1ccc(O)c(C(=O)c2ccccc2)c1 | inactive | – |
| CCCCCCC(O)CO (centres undefined) | inactive | – |

From PubChem BioAssay (Tox21)
